Experimental data from PubChem BioAssay (NCATS).
Results filed as inconclusive are left out. Active and inactive are the calls of the source. Calls follow the shape of the dose curve; as a rule, active = well fitted inhibition curve with a large enough effect; inconclusive = small, poorly fitted or top-dose-only effect; inactive = flat fitted curve, though single readings scatter.

Key:
[1] = test system: CRL-7250; experiment: Cytotoxic Profiling of Annotated Libraries Using Quantitative High-Throughput Screening (AID 1296008); conditions: Five cell lines viability, CellTiter-Glo ATP luminescence, 48-72 h; max response: stronger effect = lower value; as to max response: % is scaled to controls: 0 for no effect and ±100 for the full control effect
In short: (§1)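 Compounds were pin-transferred onto cells and incubated 48 or 72 hr at 37 degree Celsius, 95% humidity. CellTiter-Glo was added, plates sat 10 min at room temperature, then ATP-coupled luminescence was imaged as the viability read-out.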

[2] = test system: HEK293; experiment: as above; conditions: Five cell lines viability, CellTiter-Glo ATP luminescence, 48-72 h; max response: stronger effect = lower value
In short: as §1

[3] = test system: KB-3-1; experiment: as above; conditions: Five cell lines viability, CellTiter-Glo ATP luminescence, 48-72 h; max response: stronger effect = lower value
In short: as §1

[4] = test system: NIH3T3; experiment: as above; conditions: Five cell lines viability, CellTiter-Glo ATP luminescence, 48-72 h; max response: stronger effect = lower value
In short: as §1

[5] = test system: HEK293T; experiment: qHTS assay to identify novel small-molecules to repurpose for Merkel cell carcinoma treatment (AID 1296009); conditions: MCC and control cell lines, CellTiter-Glo viability, 72 h; at 44.8 µM (top of the series) unless noted
In short: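 Luminescence from CellTiter-Glo, read 10 min after addition at room temperature, reported viability following a 72 hr, 37 degree celsius treatment with NPC or MIPE compounds in titration; values normalized to plate controls.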

[6] = test system: HaCat; experiment: Cytotoxic Profiling of Annotated Libraries Using Quantitative High-Throughput Screening (AID 1296008); conditions: Five cell lines viability, CellTiter-Glo ATP luminescence, 48-72 h; max response: stronger effect = lower value; as to max response: % is scaled to controls: 0 for no effect and ±100 for the full control effect
In short: as §1

Measured: max response
Also: nearly all actives have a fitted effect of over 60% in size.

CC(C)=CCC[C@](C)(O)[C@H]1CC[C@]2(C)[C@@H]1[C@H](O)CC1[C@@]3(C)CC[C@H](O)C(C)(C)[C@@H]3[C@@H](O[C@@H]3O[C@H](CO)[C@@H](O)[C@H](O)[C@H]3O[C@@H]3O[C@H](CO)[C@@H](O)[C@H](O)[C@H]3O)C[C@]12C (stereo not given in full)
inactive: [1] -7.72% | [2] -11.9% | [3] 3.39% | [4]

CC/C=C\C/C=C\C/C=C\CCCCCCCC(=O)OCC(O)COC1OC(CO)C(O)C(O)C1O (stereo not given)
inactive: [1] -2.54% | [2] -1.09% | [3] | [4] -3.16%

C=CC1C(OC2OC(CO)C(O)C(O)C2O)OC=C(C(=O)OC)C1CC1CC(=O)CC(CCc2ccc(O)cc2)O1 (stereo not given)
inactive: [1] 3.27% | [2] -3.27% | [3] 0.837% | [4] -7.36%

O=C(O)c1ccc(OC2OC(CO)C(O)C(O)C2O)cc1 (stereo not given)
inactive: [1] | [2] -2.82% | [3] 6.64% | [4] 1.85%

CC/C=C\CCO[C@@H]1O[C@H](CO[C@@H]2OC[C@H](O)[C@H](O)[C@H]2O)[C@@H](O)[C@H](O)[C@H]1O
inactive: [1] | [2] | [3] | [4] -20.8% | [5]

CC(=O)O[C@H]1C[C@@]2(C)[C@@H](CC[C@H]3[C@@]4(C)C=CC(=O)[C@@H](C)[C@@H]4[C@H](O)C(=O)[C@@]32C)/C1=C(/CCC=C(C)C)C(=O)O
inactive: [1] -28.1% | [2] -6.72% | [3] 4.45% | [4] -3.01%

C=C(C)C1CCC2(C(=O)O[C@@H]3O[C@H](CO[C@@H]4O[C@H](CO)[C@@H](O)[C@H](O)[C@H]4O)[C@@H](O)[C@H](O[C@@H]4O[C@@H](C)[C@H](O)[C@@H](O)[C@H]4O)[C@H]3O)CCC3(C(=O)O)C(CCC4C5(C)CCC(O)C(C)(C)C5CCC43C)C12 (stereo not given in full)
inactive: [1] | [2] | [3] | [4] | [5] inactive [at 9.27 µM]

C=C1CCC2C(C)(COC(C)=O)CCCC2(C)C1CCC(C)CC(=O)O (stereo not given)
inactive: [1] -3% | [2] | [3] 8.96% | [4] | [5]

O=C(Nc1ccccc1-c1cn2c(CN3CCNCC3)csc2n1)c1ccc2ccccc2n1
inactive: [1] | [6] -14.7% | [3] 2.25% | [4] 4.15%

Cc1csc(NC(=O)c2ccc(COc3cccc(Cl)c3)o2)n1
inactive: [1] -4.74% | [6] 2.26% | [3] -1.89%

O=C(Nc1ccc(S(=O)(=O)Nc2nccs2)cc1)C(c1ccccc1)c1ccccc1
inactive: [1] -0.59% | [6] -1.59% | [3] 5.78% | [4] 3.11%

COc1ccc(CN2C(=O)C(=O)c3cc(S(=O)(=O)N4CCC[C@H]4COc4cccnc4)ccc32)cc1
inactive: [1] | [2] | [3] | [4] | [5]

C[C@]12C[C@@H](O)[C@@H]3C[C@@]1(O[C@@H]1O[C@H](CO)[C@@H](O)[C@H](O)[C@H]1O)[C@]3(COC(=O)c1ccccc1)C(=O)O2
inactive: [1] -9.75% | [2] | [3] 4.54% | [4] | [5] inactive [at 17.4 µM]

CC1CC2OC3(OC2C(C)(C)O)C1C1(C)CCC24CC25CCC(O[C@@H]2OC[C@@H](O)[C@H](O)[C@H]2O)C(C)(C)C5CC=C4C1(C)C3O (stereo not given in full)
inactive: [1] -7.03% | [2] | [3] 5.34% | [4] 0.0478% | [5] inactive [at 17.4 µM]

CC1C=CC2CCCCC2C1CCC1CC(O)CC(=O)O1 (stereo not given)
inactive: [1] -5.84% | [2] | [3] 3.85% | [4] -16% | [5]

O=C(O)c1ccccc1NC(=O)N1CCC(c2ccccc2C(F)(F)F)CC1
inactive: [1] | [2] | [3] -2.67% | [4] | [5]

O=C1NC(Cc2c[nH]c3ccccc23)C(=O)NC1Cc1c[nH]c2ccccc12 (stereo not given)
inactive: [1] -0.609% | [2] | [3] | [4] -2.22% | [5]

CC1(C)C[C@H](O)C[C@@]2(C)OC(=O)C=C12
inactive: [1] 1.12% | [2] | [3] | [4] 2.91% | [5] inactive [at 92 µM]

CCCCOC(=O)NC(=O)C1c2ccccc2Oc2ccccc21
inactive: [1] -2.73% | [2] | [3] 2.73% | [4] -5.65% | [5]

CC/C=C\CC1C(=O)C=CC1(CCCCCCCC(=O)O)OC(C)=O (stereo not given)
inactive: [1] -0.322% | [6] 3.46% | [3] | [4] 4.26%

CN(C)CCn1cc(S(=O)(=O)c2cccc(F)c2)c2cccnc21
inactive: [1] | [2] | [3] 1.25% | [4] -4.92% | [5]
